# A selection: hits, their analogues and other compounds. The true share with any hit is near 12%.
# USP17 inh: inhibitors of human USP17 deubiquitinase | 6.5% of 47,000 active | inhibition, % at 50 µM | purified USP17, Ub-rhodamine cleavage fluorescence, 3 h
# USP30 block: inhibitors of human USP30 deubiquitinase; inhibition, % at 25 µM; 5.3% of 47,000 active; Ubiquitin carboxyl-terminal hydrolase 30 (Homo sapiens), Q70CQ3; purified USP30, Ub-rhodamine cleavage fluorescence; AID 1645860, 2021
# USP8 block: inhibitors of human USP8 deubiquitinase; 4.2% of 47,000 active; purified USP8, Ub-rhodamine cleavage fluorescence, 30 min; inhibition, % at 20 µM
# Hits are given with their value; 0 = inactive; - = no result given. Cut-off read from the data, not from the text of the source: active = inhibition above about 30%; inactive = the rest.
SMILES,USP17 inh,USP30 block,USP8 block
O=C(CN1CCc2[nH]c3c(F)c(Cl)ccc3c(=O)c2C1)NCc1ccc2c(c1)OCO2,46,32,0
Cc1ccc(C(=O)Nc2ccc3ccccc3n2)cc1,0,0,0
O=C(O)c1c(Nc2nnc(Cn3ccc(C(F)(F)F)n3)s2)sc2c1CCCC2,0,0,0
O=C(NCCc1ccncc1)c1cc(-c2ccn(CC3CC3)n2)n2ccccc12,0,0,0
Cc1cc(-c2ccc(S(=O)(=O)N3CCCC3)s2)on1,0,-,0
Cn1c(=O)c(N2CCOCC2)nc2c(OCc3ccccc3)nc(N)nc21,0,0,0
CN(Cc1ccccc1)S(=O)(=O)c1ccc(C(=O)Nc2ccc3c(c2)OCO3)cc1,0,0,0
Clc1ccc(OCc2nn[nH]n2)c(Cl)c1,-,0,0
COc1ccc2c(c1)C=C(C(=O)Nc1ncc(Cc3ccc(C)cc3)s1)C=CO2,0,0,0
Cc1nc(SCC(=O)NCC2CCCO2)c2oc3ccccc3c2n1 (stereo unspecified),0,0,0
CCOc1ccc(S(=O)(=O)Nc2ccc[nH]c2=O)cc1,87.4,0,0
O=C(NCc1ccc(F)cc1)c1ccc(-c2ccccc2F)o1,0,0,0
CC(c1ccccc1)N1CC(O)=C(c2nc3ccccc3s2)C1=N (stereo unspecified),0,0,89.6
Cc1cccc(Nc2cc(C3CCCN(C(=O)c4ccnnc4)C3)ccn2)n1 (stereo unspecified),0,0,0
COc1ccccc1-c1nnc2sc(COc3ccc(F)cc3)nn12,0,-,0
Cc1ccc(C)c(Cn2nnc3c(=O)[nH]c(C4CCN(S(=O)(=O)c5ccc(S(=O)(=O)N6CCOCC6)cc5)CC4)nc32)c1,40.4,33.2,55.8
O=C(Cn1cnc(-c2noc(-c3ccncc3)n2)c1)Nc1ccc(F)cc1,0,0,0
CCc1ccc(C(=O)COc2ncnc3sc(C)c(C)c23)cc1,0,0,0
Cc1cc(N2CCCCC2)nc(N2CCN(C(=O)c3ccc4ccccc4c3)CC2)n1,-,0,0
Cc1ccc(NC(=O)CSc2nnc(-c3cccnc3)n2C)cc1,0,0,0
CC1CCN(CCCN2C(=O)C3C(C(=O)Nc4ccc(C(C)C)cc4)C4C=CC3(O4)C2C(=O)NC2CCCCC2)CC1 (stereo unspecified),0,0,0
Cc1cccc(NC(=O)Cn2cc(C(=O)N3CCCC3)c(=O)c3ccc(C)nc32)c1,0,0,0
N#Cc1ccccc1Cn1c(=O)n(CCC(=O)N2CC=C(c3ccccc3)CC2)c(=O)c2ccccc21,0,0,0
COc1cc(NC(=O)Cn2cc(C(=O)c3ccccc3)c(=O)c3cc(Cl)ccc32)cc(OC)c1,0,0,97
Cc1ccc2[nH]c(=O)c(-c3noc(-c4ccc([N+](=O)[O-])cc4)n3)cc2c1,47.9,42.3,0
SMILES,USP17 inh,USP30 block,USP8 block
CCn1ncc(C(=O)N2CCc3nc4ccccc4c(=O)n3CC2)c1C,0,0,0
CCOC(=O)C1(Cc2cc(-c3ccccc3F)no2)CCNCC1,0,0,0
Cc1c(C(=O)N=CN(C)C)sc(C#N)c1-c1ccccc1,0,32,0
Cc1cc(C)cc(NC(=O)c2cnn(-c3ccccc3)c2-n2cccc2)c1,0,0,0
COCC(=O)N1CCCC(c2cc(-c3cc(C)[nH]n3)nc(C)n2)C1 (stereo unspecified),0,0,0
COc1ccc2c(c1)C=C(C(=O)Nc1ccc(-n3cnnn3)cc1)C=CO2,39,33,0
NC(=O)c1ccc(NC(=O)c2cnn(Cc3ccccc3)c2)cc1,37.8,0,0
Cc1onc(-c2ccccc2)c1C(=O)NCc1ccc(F)cc1F,0,0,0
COc1cccc(-c2cncc(C3CNCCO3)n2)c1 (stereo unspecified),0,0,0
Cc1cc2c3c([nH]c2cc1S(=O)(=O)NC1CCCC1)CC(C)(C)CC3=O,0,0,0
O=C(CSc1ccc2nnc(-c3ccccc3)n2n1)c1ccccc1,0,0,78.7
Cc1cc(C)cc(NC(=O)CN2C(=O)CC(c3ccccc3)Sc3ccccc32)c1 (stereo unspecified),0,57.5,0
Cc1ccc(S(=O)(=O)NCc2ccc(C(=O)NCCc3ccc(S(N)(=O)=O)cc3)cc2)cc1,88,88,63
Cc1ccc(NC(=O)Nc2ccc(C)n(CC(=O)Nc3cc(C)ccc3C)c2=O)cc1,54,65,70
CC(C)(C)OC(=O)N1CCC[C@]2(CCC(=O)N2)[C@H]1c1ccc(F)cc1,0,30.9,0
Cc1nn(C)c(C)c1CNC(=O)C1CCN(c2nnc3ccc(C(F)(F)F)cn23)CC1,0,0,0

# High-throughput results (PubChem BioAssay)
